Source: PubChem BioAssay (NCATS)
Several values for one entry are separate records, joined by “and”; a condition that tells them apart may be missing. Equal entries are not always repeated. Results filed as inconclusive are left out. A call without a number means that no potency is given here. Unmarked numbers belong to inactive results. Activity calls are given as the source filed them. The call rests on the fitted dose curve; in most records, active means well fitted curve in the direction sought with a large enough effect; inconclusive means small, poorly fitted or top-dose-only effect, or another doubt; inactive means no such curve, though single readings can be large; an effect the other way counts as inactive or inconclusive.

How the values were obtained:
[1] = target: Cellular tumor antigen p53 (Homo sapiens) (UniProt P04637); assay: Primary qHTS for small molecule compounds that upregulate eGFP-tagged delta133p53alpha (in N-terminal) cells. (AID 2060322); conditions: NCI-H358 eGFP-delta133p53alpha fluorescence, 24 h; activation: hits give high values; further: series mostly up to about 56 µM; nearly all actives have a fitted effect of over 75% in size
Summary of the method: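 NCI-H358 cells pre-induced 24 h with 10 ng/ml doxycycline to express N-terminal eGFP-delta133p53alpha, then dosed 24 h at 37C without doxycycline; fixed, Hoechst-stained, GFP intensity by laser scanning cytometry, normalized to DMSO (0%) and 57.5 uM 5-azacytidine (100%).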

[2] = target: Aldehyde dehydrogenase, mitochondrial (Homo sapiens) (UniProt P05091); assay: qHTS for Inhibitors of the Aldehyde Dehydrogenase Family (ALDH2) Primary screen (AID 2061308); further: nearly all actives have a fitted effect of over 55% in size
[3] = target: Retinaldehyde dehydrogenase 3 (Homo sapiens) (UniProt P47895); assay: qHTS for Inhibitors of the Aldehyde Dehydrogenase Family (ALDH1A3) Validation screen (AID 2061312); further: nearly all actives have a fitted effect of over 45% in size
[4] = target: Retinaldehyde dehydrogenase 3 (Homo sapiens) (UniProt P47895); assay: qHTS for Inhibitors of the Aldehyde Dehydrogenase Family (ALDH1A3) Primary screen (AID 2061315)
[5] = BET inhibitor-based combinations targeting novel dependencies in MECOM-rearranged (r) AML: UCSD-AML1 cell line (AID 2202235); further: nearly all actives have a fitted effect of over 40% in size; further: potency means the concentration at half of the fitted maximal effect
Summary of the method: (§1)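 Using pin-tool transfer, drugs were added in 11 doses to cells (500/well), incubated 48 hr, and assessed with CellTiter-Glo. Z-AUC is a mean-centring transformation applied separately to each screened line.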

[6] = BET inhibitor-based combinations targeting novel dependencies in MECOM-rearranged (r) AML: MV-4-11 cell line (AID 2202233); further: potency means the concentration at half of the fitted maximal effect; nearly all actives have a fitted effect of over 45% in size
Summary of the method: as §1

[7] = BET inhibitor-based combinations targeting novel dependencies in MECOM-rearranged (r) AML: OCI-AML3 cell line (AID 2202232); conditions: Potency: OCI-AML3 viability; further: nearly all actives have a fitted effect of over 35% in size; further: potency means the concentration at half of the fitted maximal effect
Summary of the method: (§2)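 Viability of cells (500 per well) is scored by luminescent CellTiter-Glo at 48 hr post-dosing. Eleven-point titrations are normalized to DMSO and empty controls and reduced to AUC values.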

[8] = BET inhibitor-based combinations targeting novel dependencies in MECOM-rearranged (r) AML: AML-194 cell line (AID 2202237; further: nearly all actives have a fitted effect of over 40% in size; further: potency means the concentration at half of the fitted maximal effect)
Summary of the method: as §2

[9] = BET inhibitor-based combinations targeting novel dependencies in MECOM-rearranged (r) AML: AML-191 cell line (AID 2202236; further: nearly all actives have a fitted effect of over 35% in size; further: potency means the concentration at half of the fitted maximal effect)
Summary of the method: as §2

[10] = BET inhibitor-based combinations targeting novel dependencies in MECOM-rearranged (r) AML: HNT-34 cell line (AID 2202234); further: nearly all actives have a fitted effect of over 35% in size; further: potency means the concentration at half of the fitted maximal effect
Summary of the method: as §1

Cellular tumor antigen p53 (Homo sapiens), sequence (P04637 whole entry, looked up): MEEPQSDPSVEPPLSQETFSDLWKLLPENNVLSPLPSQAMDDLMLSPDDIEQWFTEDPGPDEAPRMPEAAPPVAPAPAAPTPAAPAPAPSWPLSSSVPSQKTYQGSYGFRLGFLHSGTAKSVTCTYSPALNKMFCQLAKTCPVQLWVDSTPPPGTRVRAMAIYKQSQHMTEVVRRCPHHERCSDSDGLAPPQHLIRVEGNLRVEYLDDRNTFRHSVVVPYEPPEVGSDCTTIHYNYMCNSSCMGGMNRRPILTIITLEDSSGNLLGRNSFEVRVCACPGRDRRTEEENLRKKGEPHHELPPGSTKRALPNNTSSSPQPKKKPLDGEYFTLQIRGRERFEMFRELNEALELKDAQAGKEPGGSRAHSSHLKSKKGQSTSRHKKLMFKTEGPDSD

SMILES	activation [1]	Potency [2]	Potency [3]	Potency [4]	Potency [5]	Potency [6]	Potency [7]	Potency [8]	Potency [9]	Potency [10]
CC(C)c1cc(-c2n[nH]c(=O)n2-c2ccc3c(ccn3C)c2)c(O)cc1O	-0.957% and -3.82%	inactive	inactive	inactive	0.0468 µM (active)	–	–	–	–	–
O=C(Nc1cccc(Br)c1)c1cccc(S(=O)(=O)N2CCCCCC2)c1	41.1% and -27.9%	inactive	inactive	inactive	inactive	16.6 µM (active)	–	–	–	–
C[C@@]1(C(=O)Nc2ccc(F)nc2)CCCN1c1nc(Nc2cc(C3CC3)[nH]n2)c2cccn2n1	19.3%	inactive	inactive	inactive	–	2.95 µM (active)	0.0742 µM (active)	1.48 µM (active)	–	–
COC1CCN(C(=O)c2cc(Cc3n[nH]c(=O)c4ccccc34)ccc2F)CC1	4.47%	inactive	inactive	inactive	–	16.6 µM (active)	–	–	18.6 µM (active)	–
c1ccc(CNc2nc(N3CCOc4ccccc43)nc3c2CCCC3)cc1	-5.48% and -6.21%	inactive	inactive	inactive	inactive	–	–	inactive	–	–
CCNC1(C(N)=O)CCN(c2ncnc3c2nc(-c2ccccc2Cl)n3-c2ccc(Cl)cc2)CC1	0.477%	inactive	inactive	inactive	inactive	–	inactive	–	–	26.3 µM (active)
CC#C[C@@H](CC(=O)O)c1ccc(OCc2cccc(-c3ccc(C(F)(F)F)cc3)c2)cc1	-17.2%	inactive	inactive	inactive	–	–	–	–	20.9 µM (active)	inactive
O=C(O)C[C@H](O)C[C@H](O)/C=C/c1c(C2CC2)nc2ccccc2c1-c1ccc(F)cc1	15.3%	inactive	inactive	inactive	2.63 µM (active)	–	–	13.2 µM (active)	10.5 µM (active)	2.95 µM (active)
CCC[C@H](N[C@H]1CCc2cc(F)cc(F)c2C1)C(=O)Nc1cn(C(C)(C)CNCC(C)(C)C)cn1	-12.9%	inactive	inactive	inactive	inactive	–	–	inactive	–	–
CCNC(=O)c1noc(-c2cc(C(C)C)c(O)cc2O)c1-c1ccc(CN2CCOCC2)cc1	-2.59% and -6.68%	inactive	inactive	inactive	0.0166 µM (active)	–	–	–	–	–
O=C(NCCCNc1nc(Nc2cccc(CN3CCOCC3)c2)ncc1C1CC1)C1CCC1	-15.3%	inactive	inactive	inactive	–	0.417 µM (active)	–	–	–	16.6 µM (active)
Cc1noc2c1-c1ccccc1C(c1ccc(Cl)cc1)=N[C@H]2CC(N)=O	32.4%	inactive	inactive	inactive	–	–	1.32 µM (active)	–	–	1.48 µM (active)
O=C(Nc1cccc(C(F)(F)F)c1)Nc1cc(S(=O)(=O)NC2CC2)ccc1-c1ccsc1	29.6% and 2.39%	inactive	inactive	inactive	–	26.3 µM (active)	–	–	–	–
CNCc1ccc(-c2[nH]c3cc(F)cc4c3c2CCNC4=O)cc1	35.7%	inactive	inactive	–	–	11.8 µM (active)	–	–	–	–
CCOC(=O)C1=C(C)NC2=C(C(=O)CC(C)(C)C2)C1c1ccc(-c2ccccc2)cc1 (centres undefined)	5.7%	inactive	inactive	inactive	inactive	–	13.2 µM (active)	–	inactive	–
CC(C)C(=O)Nc1ncc(-c2cc(C(F)F)nn2-c2c(Cl)cccc2Cl)s1	35.2% and 29.6%	inactive	inactive	inactive	inactive	–	23.5 µM (active)	–	20.9 µM (active)	–
COc1cc(OC)c2c(=O)[nH]c(-c3cc(C)c(OCCO)c(C)c3)nc2c1	-0.477%	inactive	inactive	inactive	–	16.6 µM (active)	14.8 µM (active)	20.9 µM (active)	16.6 µM (active)	–
Cc1cc(N2CCOCC2)ccc1Nc1nc(NC2CCCCC2)c2[nH]cnc2n1	7.16%	inactive	inactive	inactive	–	1.32 µM (active)	–	4.17 µM (active)	–	–
FC(F)(F)c1ccc(CNc2ccc(Cc3c[nH]c4ncccc34)cn2)cc1	2.39%	inactive	inactive	inactive	–	0.525 µM (active)	20.9 µM (active)	16.6 µM (active)	13.2 µM (active)	–
